Test results from the supplement of paper PMC10849652.
The full data set covers some 7,900 targets. This sample favours those with a hit. About 0.6% of all pairs of compound and target were hits. Values without a mark were called inactive.

Experiments:
Test in all cases: log2 fold change, soluble protein after heating vs DMSO (PISA); higher = thermal stabilisation; K562 cells, 10 uM, 30 min; active = over 0.2 and 3.5 SD of the protein, either way, in both replicates (recomputed)
[1] = compound: C#Cc1cccc(Nc2ncnc3cc(OCCOC)c(OCCOC)cc23)c1 [erlotinib]
Outline: (§1)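 Thermal stability values are relative to control samples and come from duplicates. They are expressed as log2 fold changes. For measurement, K562 cells (2×10^6 cells/mL) received 10 μM compound for 30 min, and aliquots were heated for 3 min over 48°C-58°C, pooled, and extracted at 4°C in PBS with 0.5% NP-40. Soluble protein, the supernatant after 21,000xg for 90 min, was quantified by TMTpro 16plex LC-MS/MS with equalised channel sums.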

[2] = compound: C/C(=N\NC(=O)C1=CC(=CC=C1)S(=O)(=O)N2CCOCC2)/C3=C(C=CC(=C3)Cl)O
Outline: as §1

[3] = compound: C1=CC(=C(C=C1Cl)C2=NC3=NC=CN=C3C(=N2)NC4=CC=NC=C4)F
Outline: as §1

[4] = compound: C1=CC(=CC=C1C2=NC3=C(N2)C=C(C=C3)C(=O)N)OC4=CC=C(C=C4)Cl
Outline: as §1

[5] = compound: C1=CC2=C(C=CC(=C2)/C=C\3/C(=O)NC(=NCC4=CC=CS4)S3)N=C1
Outline: as §1

[6] = compound: C1=CC2=NC=CN=C2C=C1/C=C/3\C(=O)NC(=O)S3
Outline: as §1

[7] = compound: C1=CC=C(C=C1)C2=NC(=C(N2)C3=CC=NC=C3)C4=CC(=C(C=C4)Cl)O
Outline: as §1

[8] = compound: C1=CC=C2C(=C1)C3=NNC4=CC=CC(=C43)C2=O
Outline: as §1

[9] = compound: C1CCN(C1)C(=O)NC2=CC=CC(=C2)NC3=NC=C(C(=N3)NCCC4=CN=CN4)Br
Outline: as §1

[10] = compound: C1CN(CCC1(CC2=CC=C(C=C2)Cl)N)C3=NC=NC4=C3C=CN4
Outline: as §1

[11] = compound: C1COCCN1CCN2C3=CC=CC=C3N=C2NC(=O)C4=CC(=CC=C4)[N+](=O)[O-] [IRAK-1-4 Inhibitor I]
Outline: as §1

[12] = compound: C=CC(=O)N1CCC[C@@H](n2nc(-c3ccc(Oc4ccccc4)cc3)c3c(N)ncnc32)C1 [ibrutinib]
Outline: as §1

[13] = compound: CC(=O)c1cnc2ccc(-c3cc(Cl)c(O)c(Cl)c3)nc2c1N[C@H]1CC[C@H](CN(C)C)CC1
Outline: as §1

[14] = compound: CC(C)(C)Cn1c(N)nc2ccc(-c3[nH]c(C(C)(C)C)nc3-c3ccc(F)cc3)nc21 [ralimetinib]
Outline: as §1

[15] = compound: CC(C)(O)CC(=O)NCCn1ccc2ncnc(Nc3ccc(Oc4cccc(C(F)(F)F)c4)c(Cl)c3)c21
Outline: as §1

[16] = compound: CC(C)C1=C2N=C(C=C(N2N=C1)NCC3=CC=CC=C3)NCCCCCCN
Outline: as §1

[17] = compound: CC(C)C[C@@H](C=O)NC(=O)[C@H](CC(C)C)NC(=O)[C@H](CC(C)C)NC(=O)OCc1ccccc1
Outline: as §1

[18] = compound: CC(C)N(C[C@H]1O[C@@H](n2cnc3c(N)ncnc32)[C@H](O)[C@@H]1O)[C@H]1C[C@@H](CCc2nc3cc(C(C)(C)C)ccc3[nH]2)C1 [pinometostat]
Outline: as §1

[19] = compound: CC1=C(C(CC(=O)N1)C2=CC=C(C=C2)C(F)(F)F)C(=O)NC3=C(C=C4C(=C3)C=NN4)F
Outline: as §1

[20] = compound: CC1=C(C2=C(C=C1)C(=O)C3=CC=CC=C3N2CCCN)C
Outline: as §1

Sequence of UniProt P09211 (P09211 whole entry, looked up): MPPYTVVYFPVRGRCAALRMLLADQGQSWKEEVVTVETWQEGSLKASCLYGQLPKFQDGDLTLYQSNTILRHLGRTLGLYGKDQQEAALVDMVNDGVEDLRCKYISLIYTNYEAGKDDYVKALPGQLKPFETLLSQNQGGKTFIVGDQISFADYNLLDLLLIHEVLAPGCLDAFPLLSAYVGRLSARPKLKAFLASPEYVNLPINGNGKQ
Sequence of UniProt Q8WXD5 (Q8WXD5 whole entry, looked up): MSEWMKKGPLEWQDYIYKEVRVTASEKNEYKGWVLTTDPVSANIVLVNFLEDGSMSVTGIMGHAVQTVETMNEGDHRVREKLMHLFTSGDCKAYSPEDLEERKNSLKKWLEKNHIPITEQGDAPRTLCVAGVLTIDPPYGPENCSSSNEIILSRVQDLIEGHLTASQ
Sequence of UniProt Q7Z4V5 (Q7Z4V5 whole entry, looked up): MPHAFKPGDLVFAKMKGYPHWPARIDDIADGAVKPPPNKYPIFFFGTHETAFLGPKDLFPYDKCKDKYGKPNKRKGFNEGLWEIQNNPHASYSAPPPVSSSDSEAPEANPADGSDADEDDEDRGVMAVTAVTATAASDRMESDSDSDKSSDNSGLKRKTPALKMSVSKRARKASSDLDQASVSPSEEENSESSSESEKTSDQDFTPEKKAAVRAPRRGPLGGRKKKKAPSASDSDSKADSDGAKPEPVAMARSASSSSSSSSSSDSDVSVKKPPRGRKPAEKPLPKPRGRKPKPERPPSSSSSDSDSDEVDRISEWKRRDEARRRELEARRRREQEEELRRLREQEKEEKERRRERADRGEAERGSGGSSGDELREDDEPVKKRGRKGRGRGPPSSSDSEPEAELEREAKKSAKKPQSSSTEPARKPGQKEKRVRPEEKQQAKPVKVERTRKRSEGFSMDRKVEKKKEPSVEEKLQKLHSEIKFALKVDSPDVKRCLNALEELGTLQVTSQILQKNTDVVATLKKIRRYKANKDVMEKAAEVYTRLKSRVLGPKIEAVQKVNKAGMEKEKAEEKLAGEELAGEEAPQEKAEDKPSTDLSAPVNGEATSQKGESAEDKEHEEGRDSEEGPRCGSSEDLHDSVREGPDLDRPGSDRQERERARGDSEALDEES
Sequence of UniProt O60725 (O60725 whole entry, looked up): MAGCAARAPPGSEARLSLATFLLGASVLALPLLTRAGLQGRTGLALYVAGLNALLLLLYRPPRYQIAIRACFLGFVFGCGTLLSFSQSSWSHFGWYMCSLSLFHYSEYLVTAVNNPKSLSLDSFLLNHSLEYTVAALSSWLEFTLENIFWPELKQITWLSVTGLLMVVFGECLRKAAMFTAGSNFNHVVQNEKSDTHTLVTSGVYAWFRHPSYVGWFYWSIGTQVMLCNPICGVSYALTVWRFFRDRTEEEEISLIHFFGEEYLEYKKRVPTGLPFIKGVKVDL
Sequence of UniProt Q14789 (Q14789 whole entry, looked up): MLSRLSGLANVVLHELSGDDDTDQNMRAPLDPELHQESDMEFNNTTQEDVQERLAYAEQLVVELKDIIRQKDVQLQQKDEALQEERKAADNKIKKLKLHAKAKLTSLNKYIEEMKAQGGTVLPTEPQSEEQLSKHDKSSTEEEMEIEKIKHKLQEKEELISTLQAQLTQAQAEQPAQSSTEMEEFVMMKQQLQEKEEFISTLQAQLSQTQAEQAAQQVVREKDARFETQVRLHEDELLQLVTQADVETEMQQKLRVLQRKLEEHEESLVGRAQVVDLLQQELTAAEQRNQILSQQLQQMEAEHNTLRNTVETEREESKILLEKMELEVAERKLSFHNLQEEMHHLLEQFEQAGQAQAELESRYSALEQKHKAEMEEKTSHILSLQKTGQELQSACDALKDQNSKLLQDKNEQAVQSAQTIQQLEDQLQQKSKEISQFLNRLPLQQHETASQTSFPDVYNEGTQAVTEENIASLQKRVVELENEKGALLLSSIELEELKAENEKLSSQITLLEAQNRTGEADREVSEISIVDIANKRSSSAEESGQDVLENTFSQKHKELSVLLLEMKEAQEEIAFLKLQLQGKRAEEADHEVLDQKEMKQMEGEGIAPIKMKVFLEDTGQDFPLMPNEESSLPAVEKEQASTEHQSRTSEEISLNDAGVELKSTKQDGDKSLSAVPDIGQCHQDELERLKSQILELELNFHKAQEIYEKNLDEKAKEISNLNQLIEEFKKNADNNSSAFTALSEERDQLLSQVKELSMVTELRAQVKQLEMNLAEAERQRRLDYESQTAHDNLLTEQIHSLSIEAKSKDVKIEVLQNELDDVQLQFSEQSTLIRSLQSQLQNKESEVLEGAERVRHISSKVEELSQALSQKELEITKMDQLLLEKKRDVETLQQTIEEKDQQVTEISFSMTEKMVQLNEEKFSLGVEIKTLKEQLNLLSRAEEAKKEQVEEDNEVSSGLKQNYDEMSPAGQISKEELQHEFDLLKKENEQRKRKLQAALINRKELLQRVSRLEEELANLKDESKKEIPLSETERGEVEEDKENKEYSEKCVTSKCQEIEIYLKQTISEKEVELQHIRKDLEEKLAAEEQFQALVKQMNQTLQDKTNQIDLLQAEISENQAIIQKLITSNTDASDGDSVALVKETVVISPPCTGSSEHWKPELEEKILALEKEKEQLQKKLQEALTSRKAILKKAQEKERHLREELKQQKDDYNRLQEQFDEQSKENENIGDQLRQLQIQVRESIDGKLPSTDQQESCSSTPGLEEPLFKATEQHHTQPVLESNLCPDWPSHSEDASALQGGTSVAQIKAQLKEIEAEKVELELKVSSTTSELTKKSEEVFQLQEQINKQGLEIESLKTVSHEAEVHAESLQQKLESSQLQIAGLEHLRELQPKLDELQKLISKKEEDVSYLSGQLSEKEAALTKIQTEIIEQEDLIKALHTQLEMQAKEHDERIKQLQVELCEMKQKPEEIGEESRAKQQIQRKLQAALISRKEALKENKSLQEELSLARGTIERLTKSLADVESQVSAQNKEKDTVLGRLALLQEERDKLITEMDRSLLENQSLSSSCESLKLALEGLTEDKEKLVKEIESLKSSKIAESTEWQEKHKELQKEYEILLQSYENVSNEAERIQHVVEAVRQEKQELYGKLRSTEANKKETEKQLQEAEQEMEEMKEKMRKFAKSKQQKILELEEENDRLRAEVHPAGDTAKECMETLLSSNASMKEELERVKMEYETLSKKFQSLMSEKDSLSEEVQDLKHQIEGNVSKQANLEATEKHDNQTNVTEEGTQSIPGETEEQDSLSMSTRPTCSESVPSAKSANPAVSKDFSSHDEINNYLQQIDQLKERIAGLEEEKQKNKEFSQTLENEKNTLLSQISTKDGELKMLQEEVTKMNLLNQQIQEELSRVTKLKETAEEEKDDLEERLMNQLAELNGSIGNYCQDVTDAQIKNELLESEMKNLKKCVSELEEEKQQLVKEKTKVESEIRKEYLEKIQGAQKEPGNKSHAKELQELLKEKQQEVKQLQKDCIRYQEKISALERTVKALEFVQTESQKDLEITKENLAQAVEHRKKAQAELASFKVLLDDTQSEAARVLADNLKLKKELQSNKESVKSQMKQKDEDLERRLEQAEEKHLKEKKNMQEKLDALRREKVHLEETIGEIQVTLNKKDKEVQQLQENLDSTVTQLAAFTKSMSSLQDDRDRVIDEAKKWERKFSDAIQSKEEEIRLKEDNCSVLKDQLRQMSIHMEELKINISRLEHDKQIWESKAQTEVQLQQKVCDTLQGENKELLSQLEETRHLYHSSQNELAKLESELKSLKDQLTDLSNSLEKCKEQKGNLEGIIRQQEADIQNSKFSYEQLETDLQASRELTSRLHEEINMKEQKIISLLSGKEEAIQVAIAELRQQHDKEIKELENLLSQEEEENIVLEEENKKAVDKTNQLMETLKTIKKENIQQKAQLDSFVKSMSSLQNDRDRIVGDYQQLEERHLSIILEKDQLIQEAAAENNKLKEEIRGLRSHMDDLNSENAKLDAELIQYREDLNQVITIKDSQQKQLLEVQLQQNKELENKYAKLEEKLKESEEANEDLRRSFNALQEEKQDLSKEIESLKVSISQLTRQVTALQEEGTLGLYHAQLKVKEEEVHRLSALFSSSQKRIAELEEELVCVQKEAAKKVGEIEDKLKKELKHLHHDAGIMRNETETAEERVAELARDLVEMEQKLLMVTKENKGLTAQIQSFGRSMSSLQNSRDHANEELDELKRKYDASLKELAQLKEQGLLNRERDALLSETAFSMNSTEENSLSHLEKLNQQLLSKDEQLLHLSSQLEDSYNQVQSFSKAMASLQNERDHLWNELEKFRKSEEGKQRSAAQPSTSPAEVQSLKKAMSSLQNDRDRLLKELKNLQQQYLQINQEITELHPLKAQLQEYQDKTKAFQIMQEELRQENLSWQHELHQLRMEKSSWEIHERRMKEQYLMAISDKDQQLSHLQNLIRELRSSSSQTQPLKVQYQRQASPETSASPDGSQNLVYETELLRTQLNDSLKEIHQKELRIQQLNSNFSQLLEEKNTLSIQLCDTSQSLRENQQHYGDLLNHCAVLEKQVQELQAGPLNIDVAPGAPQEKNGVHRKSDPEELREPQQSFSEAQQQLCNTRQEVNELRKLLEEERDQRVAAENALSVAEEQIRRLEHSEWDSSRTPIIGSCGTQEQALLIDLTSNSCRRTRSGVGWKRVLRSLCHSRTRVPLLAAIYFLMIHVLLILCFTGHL
Sequence of UniProt O76003 (O76003 whole entry, looked up): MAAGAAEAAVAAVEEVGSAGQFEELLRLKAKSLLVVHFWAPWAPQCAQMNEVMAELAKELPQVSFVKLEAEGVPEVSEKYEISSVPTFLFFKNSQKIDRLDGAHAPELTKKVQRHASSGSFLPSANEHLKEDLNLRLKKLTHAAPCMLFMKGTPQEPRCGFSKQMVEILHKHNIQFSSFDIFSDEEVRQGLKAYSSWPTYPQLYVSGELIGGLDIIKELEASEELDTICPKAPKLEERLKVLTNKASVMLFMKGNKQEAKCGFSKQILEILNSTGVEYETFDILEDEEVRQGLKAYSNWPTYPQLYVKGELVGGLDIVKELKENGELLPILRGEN

Target | log2 fold change [1] | log2 fold change [2] | log2 fold change [3] | log2 fold change [4] | log2 fold change [5] | log2 fold change [6] | log2 fold change [7] | log2 fold change [8] | log2 fold change [9] | log2 fold change [10] | log2 fold change [11] | log2 fold change [12] | log2 fold change [13] | log2 fold change [14] | log2 fold change [15] | log2 fold change [16] | log2 fold change [17] | log2 fold change [18] | log2 fold change [19] | log2 fold change [20]
HSD17B12 (UniProt Q53GQ0) | 0.004 | 0.067 | 0.02 | 0.346 (active) | 0.025 | -0.012 | 0.027 | 0.064 | -0.028 | 0.124 | -0.01 | 0.038 | -0.127 | -0.037 | 0.289 (active) | 0.22 | -0.062 | -0.064 | 0.015 | 0.031
GNS (UniProt P15586) | -0.033 | -0.003 | 0.005 | 0.004 | 0.028 | 0.026 | 0.03 | -0.04 | 0.023 | 0.061 | 0.023 | -0.011 | 0.011 | -0.04 | 0.065 | -0.079 | 0.025 | -0.025 | -0.017 | -0.01
GOLGB1 isoform 2 (UniProt Q14789) | -0.152 | -0.045 | -0.312 (active) | -0.055 | 0.099 | 0.071 | -0.049 | -0.059 | -0.059 | -0.08 | -0.023 | -0.032 | 0.031 | 0.045 | 0.05 | 0.065 | 0.082 | 0.102 | 0.048 | -0.051
IFT80 isoform 3 (UniProt Q9P2H3) | 0.04 | 0.071 | -0.04 | 0.013 | 0.042 | -0.011 | -0.066 | -0.229 | -0.013 | 0.042 | 0.03 | 0.099 | -0.073 | -0.02 | -0.118 | -0.113 | 0.072 | 0.049 | -0.085 | 0.073
HDGFL2 (UniProt Q7Z4V5) | 0.002 | 0.001 | 0.042 | -0.006 | -0.046 | 0.048 | -0.01 | -0.046 | 0.033 | 0.057 | 0.01 | -0.039 | 0.011 | -0.019 | 0.041 | -0.017 | -0.022 | -0.051 | 0.029 | -0.709 (active)
HAT1 (UniProt O14929) | -0.048 | 0.036 | 0.044 | 0.048 | -0.075 | -0.045 | 0.03 | 0.027 | -0.055 | 0.069 | 0.027 | -0.009 | -0.109 | -0.003 | -0.027 | 0.006 | -0.022 | -0.048 | -0.013 | -0.03
GSTP1 (UniProt P09211) | 0.021 | 0.038 | 0.013 | -0.016 | 0.041 | 0.037 | 0.014 | 0.005 | 0.021 | 0.057 | 0.12 | -0.038 | -0.074 | -0.021 | -0.015 | 0.016 | -0.023 | -0.026 | -0.004 | 0.03
HMGN2 (UniProt P05204) | -0.02 | -0.01 | -0.255 | 0.034 | -0.125 | -0.039 | -0.052 | 0.059 | 0.011 | 0.019 | -0.034 | -0.009 | 0.121 | -0.024 | 0.29 | 0.128 | 0.093 | -0.074 | 0.108 | 0.401 (active)
ICAM1 (UniProt P05362) | 0.008 | 0.008 | 0.015 | 0.018 | -0.005 | -0.033 | -0.01 | -0.004 | -0.047 | 0.073 | 0.056 | 0.042 | -0.039 | -0.02 | 0.002 | 0.157 | -0.001 | -0.009 | -0.028 | 0.045
HRC (UniProt P23327) | 0.012 | -0.056 | 0.042 | -0.018 | 0.005 | 0.023 | -0.021 | -0.087 | 0.041 | 0.045 | 0.002 | 0.003 | 0.041 | -0.039 | 0.132 | 0.074 | 0.011 | 0.019 | 0.011 | -0.033
GEMIN6 (UniProt Q8WXD5) | -0.002 | 0.02 | -0.042 | 0.027 | -0.022 | 0.065 | 0.125 | -0.012 | -0.002 | -0.045 | 0.035 | 0.021 | 0.016 | 0.188 | -0.03 | -0.012 | -0.226 | 0.046 | -0.004 | 0.03
ICMT (UniProt O60725) | 0.059 | -0.081 | 0.015 | -0.001 | 0.214 | -0.064 | 0.122 | -0.038 | -0.206 | -0.032 | 0.039 | 0.182 | 0.248 | 0.163 | -0.032 | -0.472 (active) | -0.051 | -0.02 | -0.171 | 0.147
GYS1 (UniProt P13807) | -0.022 | -0.104 | -0.345 | -0.066 | -0.071 | -0.003 | -0.14 | 0.176 | -0.021 | -0.069 | -0.151 | 0.009 | -0.976 (active) | 0.095 | 0.158 | -0.253 | 0.141 | 0.412 | 0.042 | 0.046
HNRNPH1 (UniProt P31943) | 0.043 | 0.102 | -0.04 | 0.004 | -0.035 | -0.012 | -0.016 | 0.007 | -0.1 | -0.023 | -0.032 | 0.048 | -0.176 | -0.018 | 0 | -0.427 (active) | 0.131 | 0.031 | 0.011 | -0.045
GLRX3 (UniProt O76003) | -0.031 | 0.024 | 0.052 | -0.037 | 0.011 | 0.006 | 0.031 | -0.001 | 0.003 | -0.015 | -0.03 | -0.015 | 0.02 | 0.002 | -0.027 | -0.024 | -0.033 | -0.033 | -0.021 | -0.025
